Sm TGR block = qHTS Assay for the Inhibitors of Schistosoma Mansoni Peroxiredoxins | Schistosoma mansoni thioredoxin glutathione reductase (TGR), Q962Y6 | purified TGR, DTNB reduction, TNB absorbance 405 nm | Potency, µM (doses to about 114 µM), for inactives: top-dose activity change, negative = inhibition, usual class: inhibitors | 360,000 compounds, 3% hits; also: potency is read from the fitted curve at half-maximal effect; nearly all actives have a fitted effect of over 60% in size
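TGR 20 nM + NADPH 100 uM (dispensed conc.), cpd preinc 15 min RT; start with NADPH (500 uM addition) then DTNB (15 mM addition). Kinetic TNB absorbance, 405 nm filter. Four-parameter Hill fit across titration.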
Pf growth 48h = Primary qHTS for delayed death inhibitors of the malarial parasite plastid, 48 hour incubation. P. falciparum luciferase growth in erythrocytes, 48 h. Potency, µM (highest dose often 28.7 µM), for the others: top-dose activity change, negative = inhibition, actives largely listed as inhibitors. 310,000 compounds, 5.9% hits; also: potency is read from the fitted curve at half-maximal effect
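Luciferase-expressing P. falciparum in infected erythrocytes (2% hematocrit, 0.1% parasitemia final) in RPMI 1640/0.5% Albumax were exposed to compound for 48 hours at 37 C, 5% CO2; growth read as luminescence.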
Giardia FBPA inh-1 = qHTS Assay for Inhibitors of Fructose-1,6-bisphosphate Aldolase from Giardia Lamblia. A8B2U2. purified Giardia FBPA. Potency, µM (top dose mostly 59.6 µM), without a hit: top-dose activity, negative = inhibition, usual class: inhibitors. 290,000 compounds, 0.71% hits. AID 2451, 2010; also: potency is read from the fitted curve at half-maximal effect; nearly all actives have a fitted effect of over 55% in size
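40 nM FBPA preincubated 10 min at RT with compound (up to 57.5 uM final), then substrate plus GAPDH/TPI/NAD/arsenate coupling and diaphorase/resazurin added. Fluorescence read after 20 min at RT, 525/598 nm.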
Pf growth 96h = Primary qHTS for delayed death inhibitors of the malarial parasite plastid, 96 hour incubation; Potency, µM (top dose mostly 28.7 µM), inactives show at the highest dose activity change, negative = inhibition, hits mostly inhibitors; AID 504834, 2011; P. falciparum luciferase reporter growth, 96 h; 320,000 compounds, 6.9% hits; also: potency is read from the fitted curve at half-maximal effect
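96 h incubation, 37 C, 5% CO2, of luciferase-reporter P. falciparum-infected RBCs (2% hematocrit, 0.05% parasitemia final) with test compounds; endpoint luminescence.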
HCMV antiviral = qHTS Assay for inhibitors of the human cytomegalovirus (HCMV); AID 1259415, 2018; HFF cells, HCMV-luciferase reporter, 72 h; hits give low values; activity change, negative = inhibition, % at 57.5 µM; 410,000 compounds, 4.5% hits; in the data active = activity change below about -60%; inconclusive = no clear call, values can overlap the other calls; inactive = above about -39%
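Luciferase read-out from HCMV-luciferase-infected HFFs (MOI 1 PFU/cell) 72 h post infection at 37C; compounds added after 16 h cell attachment; activity normalized between buffer-only basal and Salinomycin (10uM) inhibitor controls.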
Giardia growth = qHTS Assay for Inhibitors of Fructose-1,6-bisphosphate Aldolase from Giardia Lamblia: Giardia lamblia growth inhibition. Potency, µM (highest dose often 57.5 µM), for inactives: top-dose activity change, negative = inhibition, most hits filed as inhibitors. 1,500 compounds, 5% hits. shares compounds with Giardia FBPA inh-1. Giardia lamblia trophozoite growth inhibition;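 also: potency is read from the fitted curve at half-maximal effect; trophozoites exposed to compound for 48 h at 37 °C; nearly all actives have a fitted effect of over 70% in size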
Mammalian tox = qHTS Assay for Inhibitors of Fructose-1,6-bisphosphate Aldolase from Giardia Lamblia: Mammalian cellular toxicity; mammalian cell viability counter-screen, qHTS; AID 2786, 2010; shares compounds with Giardia FBPA inh-1; Potency, µM (top dose mostly 57.5 µM), for the others: top-dose viability change, negative = toxicity, hits mostly inhibitors; 1,500 compounds, 4% hits;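 also: Chinese hamster ovary cells used as mammalian cytotoxicity surrogate; viability measured as cellular ATP by luminescence; potency is read from the fitted curve at half-maximal effect; compound exposure lasted 48 h before reading; nearly all actives have a fitted effect of over 60% in size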
Giardia FBPA inh-2 = qHTS Assay for Inhibitors of Fructose-1,6-bisphosphate Aldolase from Giardia Lamblia: Primary screen confirmation | shares compounds with Giardia FBPA inh-1 | purified Giardia aldolase enzyme activity, qHTS | Potency, µM (series often up to 57.5 µM), inactives show at the top dose activity change, negative = inhibition, usual class: inhibitors | 1,500 compounds, 5% hits; also: potency is read from the fitted curve at half-maximal effect; nearly all actives have a fitted effect of over 45% in size
Rabbit aldolase = qHTS Assay for Inhibitors of Fructose-1,6-bisphosphate Aldolase from Giardia Lamblia: Rabbit FBPA Selectivity; 1,500 compounds, 4% hits; shares compounds with Giardia FBPA inh-1; Potency, µM (doses to about 57.5 µM), inactives show top-dose activity, negative = inhibition, hits mostly inhibitors; Rabbit muscle FBPA enzyme inhibition, selectivity counter-screen; also: potency is read from the fitted curve at half-maximal effect; nearly all actives have a fitted effect of over 60% in size
Target sequence (P00883 whole entry, looked up): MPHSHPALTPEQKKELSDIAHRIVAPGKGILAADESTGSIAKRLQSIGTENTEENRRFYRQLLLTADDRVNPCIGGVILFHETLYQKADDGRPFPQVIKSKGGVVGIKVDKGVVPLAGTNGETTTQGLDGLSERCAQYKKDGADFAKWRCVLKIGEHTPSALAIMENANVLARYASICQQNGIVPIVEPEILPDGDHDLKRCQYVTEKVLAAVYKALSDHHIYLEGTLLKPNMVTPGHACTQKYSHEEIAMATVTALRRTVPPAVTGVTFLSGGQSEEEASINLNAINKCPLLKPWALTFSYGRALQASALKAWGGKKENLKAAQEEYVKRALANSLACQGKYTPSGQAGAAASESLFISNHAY
GAPDH counter = qHTS Assay for Inhibitors of Fructose-1,6-bisphosphate Aldolase from Giardia Lamblia: Coupling assay counterscreen confirmation | shares compounds with Giardia FBPA inh-1 | GAPDH coupling enzyme counterscreen, biochemical, qHTS | Potency, µM (doses to about 57.5 µM), for the others: top-dose activity change, negative = inhibition, most hits filed as inhibitors | 1,500 compounds, 6% hits; also: potency is read from the fitted curve at half-maximal effect; nearly all actives have a fitted effect of over 55% in size
An asterisk follows results filed as active; ? = inconclusive; / = no result shown; [ ] = dose if it differs, or a comment. This is a sample that favours compounds with a hit; in the whole collection about 14% have one here. Unless noted, calls follow the shape of the dose curve; as a rule, active = well fitted curve in the direction sought with a large enough effect; inconclusive = small, poorly fitted or top-dose-only effect, or another doubt; inactive = no such curve, though single readings can be large; an effect the other way counts as inactive or inconclusive. % is scaled to controls: 0 for no effect and ±100 for the full control effect.

SMILES	Sm TGR block	Pf growth 48h	Giardia FBPA inh-1	Pf growth 96h	HCMV antiviral	Giardia growth	Mammalian tox	Giardia FBPA inh-2	Rabbit aldolase	GAPDH counter
CCOC(=O)c1ccc(S(=O)(=O)N2CCN(CC(O)COc3ccc(C#N)cc3)CC2)cc1 (centres undefined)	2%	-11%	?	-15%	1	/	/	/	/	/
COc1ccc2c(c1)-c1nc(/N=C/c3cccc(OC)c3O)sc1CC2	5%	50%	1.4µM*	21%	-37	-28%[38.3 µM]	-2%	?	?	?
N#Cc1cc2cc3c(cc2nc1N1CCCCC1)OCCO3	-31%	21%	6.3µM*	-4%	28	56µM*	-26%	-9%	-1%	-2%
CCN(CC(=O)Nc1ccc(S(=O)(=O)N2CCCCC2)cc1)Cc1ccccc1	-17%	?	/	?	-23	/	/	/	/	/
CC1(C)Oc2ccc(C(=O)NNC(=O)Nc3ccccc3)cc2NC1=O	10%	8%	/	30%	-5	/	/	/	/	/
CNC(=O)/C(=C/c1ccc2c(c1)OCO2)NC(=O)c1ccc(Br)cc1	5%	-14%	0%	?	15	/	/	/	/	/
CCN1CCN(c2ccc(S(=O)(=O)N3CCOCC3)cc2NC(=O)/C=C/c2ccc(C)cc2)CC1	-24%	-98%	/	?	3	/	/	/	/	/
COc1ccc(-c2ccc3c(c2)S(=O)(=O)c2cccc(C(=O)NCCOc4ccccc4)c2C3=O)cc1OC	-30%	12%	/	-17%	/	/	/	/	/	/
O=C(NC(=S)N1CCN(Cc2ccccc2)CC1)c1cccnc1	-2%	-22%	18µM*	?	4	?	12%	2%	3%	8%
COc1ccc(NN=Nc2nc3c([nH]2)c(=O)n(C)c(=O)n3C)cc1	18µM*	42%	18µM*	67%	-7	?	-10%	13µM*	?	?
Nc1ccccc1C(=O)NNc1c2ccccc2nc2ccccc12	7%	?	-8%	?	11	/	/	/	/	/
O=C(/C=C/c1ccco1)Nc1nc(-c2ccccn2)cs1	13µM*	?	18µM*	?	45	?	?	-13%	-10%	-7%
O=C(NCCc1ccccc1)C1CCN(S(=O)(=O)N2CCC3(CC2)OCCO3)CC1	-14%	-14%	3%	55%	/	/	/	/	/	/
Cn1c(=O)cc(C(=O)N/N=C/c2ccc(F)cc2)[nH]c1=O	3%	9%	16µM*	23%	39	122%	14%	5%	-7%	6%
CN(CC(=O)NCc1ccccc1)Cc1cccc(F)c1	1%	-96%[0.00184 µM]	10µM*	29%	26	-30%	3%	13%	2%	9%
CC(C)(C)N(CC#CCC(O)(c1ccccc1)c1ccccc1)CCO	-35%	?	20µM*	?	4	-6%	-3%	-2%	12%	9%
O=C(Oc1ccc(-c2nnco2)cc1)c1cc(S(=O)(=O)N2CCOCC2)ccc1F	/	/	/	/	21	/	/	/	/	/
